The record followed here is PubChem BioAssay AID588689 (Southern Research Specialized Biocontainment Screening …, 2011).

Structures are written as SMILES. Hit rate of the full screen: of about 340,000 compounds, about 1,000 (0.29%) were called active. Cut-off read from the data, not from the text of the source: inconclusive = inhibition above about 29% without an active follow-up result; inactive = below that. The list is a sample of the results. Measured potencies and affinities stand elsewhere.

A word on the inhibition: it is the change of the read-out against control, counted positive when it falls.

The target of this test is Genome polyprotein (Dengue virus type 2 (strain 16681-PDK53)) (UniProt P29991). As to the kind of experiment: Dengue-2 NS5 methyltransferase inhibitors, primary screen, biochemical, confirmation dose response (AID 588689). The note with it: Dengue-2 NS5 methyltransferase capping enzyme assay, at 25 µM, stronger effect = higher value.
[1] abbreviates: measured here: pilot screen replicate inhibition.

On to `COCCCN(Cc1ccco1)C(=O)CSc1nc2ncccc2[nH]1`, for which the inhibition is -4.52% (inactive).

With `Cc1oc(-c2ccccc2Cl)nc1CS(=O)CC(=O)NCCCN1CC(C)CC(C)C1` (stereo not drawn), the inhibition was 2.33% (inactive).

Regarding `COc1cccc(/C=C2\Oc3cc(OCC(=O)N4CCC[C@H]4C(=O)O)ccc3C2=O)c1`, the inhibition was 2.17% (inactive).

Turning to `COc1ccc(/C=C2\Oc3cc(OCC(=O)N4CC(O)C[C@H]4C(=O)O)ccc3C2=O)cc1OC` (stereo partly drawn), the inhibition is -10.1% (inactive).

Regarding `CC(=O)CCS(=O)(=O)c1ccc(Oc2ccc(S(=O)(=O)CCC(C)=O)cc2)cc1`, the inhibition is 3.83% (inactive).

With `O=C(O)c1cccc(Nc2nc3ccccc3nc2NS(=O)(=O)c2ccccc2)c1`, the inhibition was 19.8% (inactive).

Turning to `COc1cccc(Nc2nc3ccccc3nc2NS(=O)(=O)c2cccs2)c1`, the inhibition was 16.4% (inactive). Moreover, under setting [1], the inhibition was found to be 3.81%.

As for `CC(=O)Nc1ccc(S(=O)(=O)Nc2nc3ccccc3nc2Nc2ccccc2)cc1`, the inhibition was -18.8% (inactive).

In the case of `O=C(O)c1ccc(Nc2nc3ccccc3nc2NS(=O)(=O)c2cccs2)cc1`, the inhibition is 19.7% (inactive).

As to `O=C(O)c1cccc(Nc2nc3ccccc3nc2NS(=O)(=O)c2ccc(F)cc2)c1`, the inhibition is 8.81% (inactive).

Take `Cc1cccc(S(=O)(=O)Nc2nc3ccccc3nc2Nc2cccc(C(=O)O)c2)c1`: the inhibition was 27.7% (inactive).

Regarding `CCc1ccc(/C=C2\SC(=S)N(CCCC(=O)N(CCO)c3ccccc3)C2=O)cc1`, the inhibition is 2.75% (inactive).

On to `Cc1ccc(-c2nc3ccccc3[nH]2)cc1NC(=O)c1sc2cc(Cl)ccc2c1Cl`, for which the inhibition was -3.63% (inactive).

For `CCC(C)C(NC(=O)c1ccccc1NC(=O)c1ccccc1)C(=O)O` (stereo not drawn), the inhibition was -1.16% (inactive).

On to `O=C(NNC(=O)c1ccccc1-n1cccc1)c1cccc(Cl)c1`, for which the inhibition is -3.46% (inactive).

As to `CCCC(C)NNC(=O)c1cc2ccccc2[nH]1` (stereo not drawn), the inhibition is 0% (inactive).

In the case of `COc1ccc(Cl)cc1Nc1nc(-c2sc(NC(=O)C(C)(C)C)nc2C)cs1`, the inhibition is -12% (inactive).

Turning to `Cc1ccc(-c2cccc(C3CC=CC4C3C(=O)N(Cc3ccccc3)C4c3cc(C)ccc3F)c2)cc1` (stereo not drawn), the inhibition is -5.46% (inactive).

For the molecule `COc1cc(S(=O)(=O)Nc2cccc(C)c2)ccc1NC(=O)c1ccncc1`, the inhibition was -1.47% (inactive).

For the molecule `N#CC1=C(N)C2=CCCC[C@H]2[C@H](c2cccc(F)c2)C1(C#N)C#N`, the inhibition was -4.34% (inactive).

Take `COc1cc(C=NNc2ccc(S(=O)(=O)Nc3ccccc3C(=O)O)cc2[N+](=O)[O-])ccc1O`: the inhibition was 17.4% (inactive).

Take `COc1ccc(C=NNc2ccc(S(=O)(=O)Nc3ccccc3C(=O)O)cc2[N+](=O)[O-])c(OC)c1`: the inhibition is 17% (inactive).

For `O=C(O)c1ccccc1NS(=O)(=O)c1ccc(NN=Cc2ccccc2F)c([N+](=O)[O-])c1`, the inhibition was 9.54% (inactive).

As to `CC(=O)Nc1ccc(C=NNc2ccc(S(=O)(=O)Nc3ccccc3C(=O)O)cc2[N+](=O)[O-])cc1`, the inhibition is 12.4% (inactive).

Turning to `CCOc1ccc(OCC)c(S(=O)(=O)n2cnc(C)c2)c1`, the inhibition was 4.27% (inactive).

With `CC(C)N1CCc2c(sc(NC(=O)c3ccco3)c2C(N)=O)C1`, the inhibition is -17.8% (inactive).

For `O=C(NN=C1CCN(Cc2ccccc2)CC1)c1ccccc1`, the inhibition is -11% (inactive).

Take `CSc1nc(N)nc2c1ncn2CC(=O)NCCCc1ccccc1`: the inhibition was -9.58% (inactive). In addition, the inhibition under setting [1] was -1.21%.

Turning to `Cc1cc(O)c(C(C)C)cc1N=Cc1ccccc1O`, the inhibition was 73.5% (inactive).

In the case of `Cc1cc(O)c(C(C)C)cc1N=Cc1cc([N+](=O)[O-])ccc1O`, the inhibition was 73.1% (inactive).

As to `CN(C(=O)c1cc(C(=O)N(C)c2ccccc2)cc([N+](=O)[O-])c1)c1ccccc1`, the inhibition is -8.48% (inactive).

For `Cc1oc2ccc(O)cc2c1C(=O)c1ccc(Br)cc1`, the inhibition is 1.53% (inactive).

Consider `Cc1oc2ccc(O)cc2c1C(=O)c1ccc([N+](=O)[O-])cc1`, for which the inhibition was -2.6% (inactive).

`COc1ccc(OC)c(C(=O)c2c(C)oc3cc([N+](=O)[O-])c(O)c([N+](=O)[O-])c23)c1`: the inhibition was 25.1% (inactive).

For `Cc1ccc(C(=O)c2coc3cc([N+](=O)[O-])c(O)c([N+](=O)[O-])c23)cc1`, the inhibition is 8.29% (inactive).

Consider `CCc1ccc(NC(=O)Cn2ncc3c4ccccc4n(C)c3c2=O)cc1`, for which the inhibition was -6.09% (inactive).

`CCCOc1ccc(C(=O)CCC(=O)Nc2ccc(N3CCN(C)CC3)cc2)cc1`: the inhibition was -15.3% (inactive).

Turning to `COC(=O)c1c(NC(=O)/C=C/C(=O)O)sc(Cc2ccccc2)c1C`, the inhibition was 8.38% (inactive).

For the molecule `Cc1sc(NC(=O)/C=C/C(=O)O)c(C(N)=O)c1-c1ccc(C(C)(C)C)cc1`, the inhibition was 15.2% (inactive).

As for `CCOC(=O)c1c(C)nn(-c2ccc(NC(=O)/C=C/C(=O)O)cc2)c1C`, the inhibition was -3.06% (inactive).

Consider `COC(=O)c1c(NC(=O)/C=C/C(=O)O)sc(C)c1-c1ccc(C)c(C)c1`, for which the inhibition is 18.9% (inactive).

As to `CCc1c(C)sc(NC(=O)/C=C/C(=O)O)c1C(N)=O`, the inhibition was -7.73% (inactive).

In the case of `CCOC(=O)c1c(NC(=O)/C=C/C(=O)O)sc(C)c1-c1ccc(F)cc1`, the inhibition is 23.7% (inactive).

Turning to `COC(=O)c1c(NC(=O)/C=C/C(=O)O)sc(C)c1-c1ccc(C)cc1`, the inhibition was -1.47% (inactive).

Take `CCOC(=O)c1c(NC(=O)/C=C\C(=O)O)sc(C)c1-c1ccccc1`: the inhibition was -5.1% (inactive).

In the case of `NC(=O)C1(N2CCCCC2)CCN(C2CC(=O)N(Cc3cccs3)C2=O)CC1` (stereo not drawn), the inhibition was -7.74% (inactive).

Consider `O=C(N/N=C/c1ccccc1O)C(=O)Nc1ccccn1`, for which the inhibition is -0.76% (inactive).

On to `CCCn1c(SCc2cc(=O)[nH]c3ccccc23)nc2c1c(=O)n(C)c(=O)n2C`, for which the inhibition is -2.04% (inactive). Further, the inhibition under setting [1] was -0.155%.

As for `Cc1ccccc1Cn1c(CN2CCN(C(=O)c3ccco3)CC2)nc2c1c(=O)n(C)c(=O)n2C`, the inhibition is -5.56% (inactive).

Take `CCc1ccc(NS(=O)(=O)c2ccc3oc(=O)ccc3c2)cc1`: the inhibition is 1.32% (inactive). In addition, the inhibition under setting [1] came out at 1.83%.

On to `O=C(NCc1ccccc1)c1cccc(S(=O)(=O)NCc2ccccc2)c1`, for which the inhibition was -6.73% (inactive).

In the case of `O=C(Nc1ccc(C(F)(F)F)cc1)C1CCCCN1S(=O)(=O)c1ccccc1` (stereo not drawn), the inhibition was -9.59% (inactive).

For `COc1ccc(-n2nc(C(=O)NCC(=O)N(C)Cc3ccccc3)c3ccccc3c2=O)cc1`, the inhibition is -2.44% (inactive).

Take `O=C1C(Cl)=C(N2CCCCCC2)C(=O)N1c1ccccc1Cl`: the inhibition was 8.59% (inactive).

For the molecule `Cc1ccccc1N1C(=O)C(Cl)=C(N2CCN(c3ccccc3)CC2)C1=O`, the inhibition is -3.27% (inactive).

`O=C1C(Cl)=C(N2CCCCC2)C(=O)N1c1ccccc1Cl`: the inhibition was 16.1% (inactive).

As to `Cc1ccccc1N1C(=O)C(Cl)=C(N2CCCCCC2)C1=O`, the inhibition is -0.78% (inactive).

For the molecule `CCc1ccccc1N1C(=O)c2cccc3c(N4CCOCC4)c([N+](=O)[O-])cc(c23)C1=O`, the inhibition is -4.86% (inactive).

Turning to `CC1=CC(C)(C)C(C(=O)O)C(C(=O)O)C1` (stereo not drawn), the inhibition was -2.42% (inactive).

As for `CCOC(=O)/C(C#N)=C1/C=C(C)c2ccccc2N1`, the inhibition is -9.35% (inactive).

Regarding `O=C(O)COc1ccc2c(c1)O/C(=C\c1cccs1)C2=O`, the inhibition is -8.5% (inactive).

Regarding `O=C(CSc1nncn1-c1ccccc1)N1CCCC1`, the inhibition is -4.17% (inactive).

Consider `CCc1ccc(NC(=O)C2CCCN(S(=O)(=O)c3ccc4c(c3)CCCN4C(C)=O)C2)cc1` (stereo not drawn), for which the inhibition is 2.65% (inactive).

With `CC(C)C(O)P(=O)(OCc1ccccc1)c1ccc(N(C)C)cc1` (stereo not drawn), the inhibition is 1.35% (inactive). The inhibition under setting [1] is -3.66%.

On to `CCOC(=O)C1CCCN1C(=O)c1ccc(OC)c(Br)c1` (stereo not drawn), for which the inhibition was 0% (inactive).

Turning to `Cc1[nH]c2ccc(Br)cc2c(=S)c1C/C=C/Cl`, the inhibition was 0% (inactive).

In the case of `CC(=O)c1c(C)oc2c1cc(O)c1ccccc12`, the inhibition was -5.41% (inactive).

As for `CC(=O)c1coc2c1cc(O)c1ccccc12`, the inhibition was -0.78% (inactive).

As for `CCN(C(=O)CCN1C(=O)c2ccccc2S1(=O)=O)c1ccccc1`, the inhibition is -2.22% (inactive).

`COc1ccc(C(=O)N2CCOC2CNC(=O)C(=O)NCc2ccc(C)cc2)cc1` (stereo not drawn): the inhibition is 1.73% (inactive).

`CSc1nc(-c2ccccc2)nc(NC(=O)C(C)C)c1C(C)=O`: the inhibition was -10.3% (inactive).

As for `O=C(NC1CC2CCCC(C1)N2S(=O)(=O)c1ccccc1)c1ccco1` (stereo not drawn), the inhibition is 1.41% (inactive).

Turning to `CSCC[C@H](NC(=O)c1cccs1)c1nnc2ccccn12`, the inhibition is 5.35% (inactive).

Consider `Cc1oc2c(cc(NS(=O)(=O)c3ccc(F)cc3)c3ccccc32)c1C(=O)O`, for which the inhibition is 11.6% (inactive).

Regarding `CCOC(=O)c1c(C)oc2ccc(NS(=O)(=O)c3ccc(C(=O)O)cc3)cc12`, the inhibition is 4.37% (inactive).

Consider `CC(=O)c1c(C)oc2c1cc(NS(=O)(=O)c1ccc(C(=O)O)cc1)c1ccccc12`, for which the inhibition is 15.7% (inactive).

Take `COc1ccc(S(=O)(=O)Nc2cc3c(C(C)=O)c(C)oc3c3ccccc23)cc1`: the inhibition is -1.56% (inactive).

Regarding `O=C(Cn1cnc2ccccc2c1=O)NCC(=O)N1CCN(Cc2ccc3c(c2)OCO3)CC1`, the inhibition was -2.08% (inactive).

Regarding `Cc1cccc(NC(=O)Nc2cnccn2)c1`, the inhibition was -2.65% (inactive).

As to `Cn1c(=O)c2c(ncn2CCC(=O)N/N=C/c2cccnc2)n(C)c1=O`, the inhibition is 0.78% (inactive).

Take `CN1C(=O)N(c2ccc(Cl)cc2)C(C)(O)CC1(C)C` (stereo not drawn): the inhibition is -7.17% (inactive).

Turning to `COc1cc2cccc(OC)c(=O)c2c(O)c1OC`, the inhibition was -2.72% (inactive).

Regarding `Oc1cccc2cc3cccc(O)c3c(O)c12`, the inhibition was -2.2% (inactive).

Consider `O=C(COC(=O)CCC(=O)c1cccs1)NCCc1ccccc1`, for which the inhibition was 10.1% (inactive).

`Cc1cccc(NC(=O)c2cccc(NC(=O)c3ccco3)c2)c1`: the inhibition was -3.49% (inactive).

Consider `O=c1c2c(C(F)(F)F)cc(C(F)(F)F)nc2[nH]n1-c1ccccc1`, for which the inhibition was 12% (inactive).

As for `Cc1cc(-c2ccccc2)nc2[nH]n(-c3ccccc3)c(=O)c12`, the inhibition is 14.4% (inactive).

Regarding `COC(C(=O)Nc1ccccc1C(=O)N1CCOCC1)c1ccccc1` (stereo not drawn), the inhibition was -4.55% (inactive).
